Reference: PubChem BioAssay (EPA / NIEHS)
Inconclusive results are not listed. The source made the active and inactive calls. How the source made its calls, unless noted: active means hit-call score of the fitted dose curve at least 0.9, where 1 is the maximum; inconclusive means response in the unintended direction; inactive means score below 0.9. Where a SMILES comes first, the peptide text is derived from it. [ ]: non-standard residue; d: D form. pGlu = O=C1CC[C@@H](C(=O)O)N1

Columns and labels:
[1] = molecular target: Cellular tumor antigen p53 (Homo sapiens) (UniProt P04637); assay: TOX21_p53_BLA_p5_ratio: Tox21 HCT-116 p53 Agonism Beta-lactamase Assay, Ratio, Phase 5 (AID 2283599)
Chain of Cellular tumor antigen p53 (Homo sapiens) (P04637 whole entry, looked up): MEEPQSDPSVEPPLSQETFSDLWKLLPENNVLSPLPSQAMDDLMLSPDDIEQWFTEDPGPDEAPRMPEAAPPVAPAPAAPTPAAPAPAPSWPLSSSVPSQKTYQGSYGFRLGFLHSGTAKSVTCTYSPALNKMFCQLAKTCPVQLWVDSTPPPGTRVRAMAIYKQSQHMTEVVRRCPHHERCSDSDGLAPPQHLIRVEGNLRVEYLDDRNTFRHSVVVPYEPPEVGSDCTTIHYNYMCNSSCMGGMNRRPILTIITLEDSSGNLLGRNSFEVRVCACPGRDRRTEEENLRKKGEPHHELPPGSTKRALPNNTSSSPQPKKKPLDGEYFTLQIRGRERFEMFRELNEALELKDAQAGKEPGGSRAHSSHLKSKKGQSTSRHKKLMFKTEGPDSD
In short: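 HCT-116 cells carrying a p53-inducible beta-lactamase reporter were seeded at 4000 cells/well and dosed after 5 h with compound in DMSO (217-fold dilution). After 16 h at 37C, CCF4-AM substrate was added for 2 h, and the 460/530 nm emission ratio was scored as gain-of-signal versus DMSO.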

[2] = TOX21_p53_BLA_p5_viability: Viability Assessment in the Tox21 HCT-116 p53 Agonism Beta-lactamase Assay, Phase 5 (AID 2283600)
In short: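 Cells were plated at 4000/well, rested 5 h at 37C, then given compounds in DMSO (217-fold dilution) for 16 h at 37C, 5% CO2. Following the CCF4-AM beta-lactamase read, CellTiter-Glo was added and luminescence was read after 30 min at room temperature.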

[3] = molecular target: Cellular tumor antigen p53 (Homo sapiens) (UniProt P04637); assay: TOX21_p53_BLA_p4_ratio: Tox21 HCT-116 p53 Agonism Beta-lactamase Assay, Ratio, Phase 4 (AID 2283601)
In short: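 HCT116 cells carrying an inducible beta-lactamase reporter were plated at 4000 cells/well, rested 5 h, then exposed to compounds in DMSO (217-fold dilution) for 16 h at 37C. CCF4-AM substrate was loaded 2 h at room temperature; 460/530 nm emission ratio scored gain-of-signal versus DMSO.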

[4] = molecular target: Cellular tumor antigen p53 (Homo sapiens) (UniProt P04637); assay: TOX21_p53_BLA_p2_ratio: Tox21 HCT-116 p53 Agonism Beta-lactamase Assay, Ratio, Phase 2 (AID 2283592)
In short: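 HCT116 cells carrying a p53-responsive beta-lactamase reporter were plated, incubated 5 h at 37C, then dosed with compounds in DMSO (217-fold dilution) for 16 h. CCF4-AM substrate was added for 2 h at room temperature; the 460/530 nm emission ratio gave gain-of-signal activity relative to DMSO.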

[5] = molecular target: Cellular tumor antigen p53 (Homo sapiens) (UniProt P04637); assay: TOX21_p53_BLA_p3_ratio: Tox21 HCT-116 p53 Agonism Beta-lactamase Assay, Ratio, Phase 3 (AID 2283596)
In short: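 HCT116 p53-bla cells (4000/well) given compound in DMSO (217-fold dilution) after 5 h, incubated 16 h at 37C. CCF4-AM substrate 2 h at room temperature; 460/530 nm emission ratio, gain fitted against DMSO.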

[6] = TOX21_p53_BLA_p3_viability: Viability Assessment in the Tox21 HCT-116 p53 Agonism Beta-lactamase Assay, Phase 3 (AID 2283593);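 further: cells exposed to compound for 16 h before reading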
In short: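 HCT-116 cells (4000/well) rested 5 h at 37C, then got DMSO compounds by pin tool (217-fold dilution) for 16 h at 37C, 5% CO2. After the bla read, CellTiter-Glo was added and luminescence read at 30 min, room temperature.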

[7] = TOX21_p53_BLA_p4_viability: Viability Assessment in the Tox21 HCT-116 p53 Agonism Beta-lactamase Assay, Phase 4 (AID 2283597);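 further: hits lower the luminescence signal meaning cytotoxicity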
In short: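 HCT116 p53-bla cells (4000/well) rested 5 h at 37C, then received compounds in DMSO (217-fold dilution) for 16 h at 37C, 5% CO2. CellTiter-Glo was added after the CCF4-AM read, and luminescence was read after 30 min at room temperature.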

[8] = CEETOX_H295R_MTT_cell_viability: Viability Assessment in the CeeTox HT-H295R MTT Assay (AID 2283718; active means hit-call score of the fitted dose curve at least 0.9, where 1 is the maximum; inactive means score below 0.9)
In short: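 H295R cells prestimulated 48 h with 10 uM forskolin, then exposed 48 h to test chemical (0.1% DMSO final). Viability by MTT (0.5 mg/ml, 4 h, 37 C), absorbance 570/650 nm; percent change versus DMSO, bidirectional fit.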

[9] = CEETOX_H295R_11DCORT_noMTC: CeeTox H295R High-throughput Steroidogenesis Assay for 11-Deoxycortisol (11DCORT), maximum tolerated concentration (MTC) filtered results only (AID 2283911; active means hit-call score of the fitted dose curve at least 0.9, where 1 is the maximum; inactive means score below 0.9); details: actives raise or lower the signal
In short: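 HPLC-MS/MS read-out of 11-deoxycortisol after MTBE extraction of H295R medium. Cells: forskolin 10 uM pre-stimulation 48 h, chemical 48 h, 0.1% DMSO final. Bidirectional fit vs DMSO baseline; no MTC filtering.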

[10] = CEETOX_H295R_OHPREG_noMTC: CeeTox H295R High-throughput Steroidogenesis Assay for OH-Pregnenolone (OHPREG), maximum tolerated concentration (MTC) filtered results only (AID 2283912; active means hit-call score of the fitted dose curve at least 0.9, where 1 is the maximum; inactive means score below 0.9); details: actives raise or lower the signal
In short: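 H295R human adrenal cells, forskolin-prestimulated (10 uM, 48 h), then exposed to test chemical in 0.1% DMSO for 48 h. 17alpha-hydroxypregnenolone in medium measured by HPLC-MS/MS after MTBE extraction; bidirectional fit versus DMSO, concentrations not MTC-filtered.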

[11] = CEETOX_H295R_OHPROG_noMTC: CeeTox H295R High-throughput Steroidogenesis Assay for OH-Progesterone (OHPROG), maximum tolerated concentration (MTC) filtered results only (AID 2283914; active means hit-call score of the fitted dose curve at least 0.9, where 1 is the maximum; inactive means score below 0.9); details: actives raise or lower the signal
In short: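 H295R human adrenal cells prestimulated 48 h with 10 uM forskolin, then exposed 48 h to test chemical (0.1% DMSO final). Medium 17alpha-hydroxyprogesterone extracted with MTBE, quantified by HPLC-MS/MS; bidirectional fit versus DMSO, concentrations not MTC-filtered.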

[12] = CEETOX_H295R_CORTISOL_noMTC: CeeTox H295R High-throughput Steroidogenesis Assay for Cortisol, maximum tolerated concentration (MTC) filtered results only (AID 2283916; active means hit-call score of the fitted dose curve at least 0.9, where 1 is the maximum; inactive means score below 0.9); details: actives raise or lower the signal
In short: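 H295R adrenal cells were pre-stimulated 48 h with 10 uM forskolin, then exposed 48 h to test chemical in 0.1% DMSO. Medium cortisol was measured by MTBE extraction and HPLC-MS/MS; bidirectional fit versus DMSO, concentrations not MTC-filtered.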

[13] = CEETOX_H295R_CORTIC_noMTC: CeeTox H295R High-throughput Steroidogenesis Assay for Corticosterone (CORTIC), maximum tolerated concentration (MTC) filtered results only (AID 2283917; active means hit-call score of the fitted dose curve at least 0.9, where 1 is the maximum; inactive means score below 0.9); details: actives raise or lower the signal
In short: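 H295R, 10 uM forskolin prestim 48 h → test chem (0.1% DMSO final) 48 h → media MTBE extraction → HPLC-MS/MS corticosterone. Bidirectional fit vs DMSO baseline; no MTT-based MTC filtering.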

[14] = CEETOX_H295R_DOC_noMTC: CeeTox H295R High-throughput Steroidogenesis Assay for DOC, maximum tolerated concentration (MTC) filtered results only (AID 2283918; active means hit-call score of the fitted dose curve at least 0.9, where 1 is the maximum; inactive means score below 0.9); details: actives raise or lower the signal
In short: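 H295R cells prestimulated 48 h with 10 uM forskolin, then exposed 48 h to test chemical (0.1% DMSO final). Medium 11-deoxycorticosterone extracted with MTBE, quantified by HPLC-MS/MS; bidirectional fit versus DMSO, concentrations not MTC-filtered.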

[15] = CEETOX_H295R_PROG_noMTC: CeeTox H295R High-throughput Steroidogenesis Assay for Progesterone (PROG), maximum tolerated concentration (MTC) filtered results only (AID 2283920; active means hit-call score of the fitted dose curve at least 0.9, where 1 is the maximum; inactive means score below 0.9); details: actives raise or lower the signal
In short: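 H295R human adrenal cells were prestimulated 48 h with 10 uM forskolin, then exposed 48 h to test chemical (0.1% DMSO final). Progesterone in medium was quantified by HPLC-MS/MS; bidirectional fitting versus DMSO, concentrations not MTC-filtered.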

[16] = CCTE_Harrill_HTTr_Viability_MCF7: CCTE's 6-hour Cell Viability Assessment for the High-Throughput Transcriptomics (HTTr) Platform, in MCF-7 cells cultured in DMEM + 10% fetal bovine serum, Harrill Lab (AID 2284010; active means hit-call score of the fitted dose curve at least 0.9, where 1 is the maximum; inactive means score below 0.9)
In short: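 Viability measured through PI dye exclusion by high-content imaging at 6 h post-dosing.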

[17] = CCTE_Harrill_HTTr_Apoptosis_MCF7: CCTE's 6-hour Apoptosis Assessment for the High-Throughput Transcriptomics (HTTr) Platform, in MCF-7 cells cultured in DMEM + 10% fetal bovine serum, Harrill Lab (AID 2284011; active means hit-call score of the fitted dose curve at least 0.9, where 1 is the maximum; inactive means score below 0.9)
In short: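 MCF-7 cells in DMEM + 10% fetal bovine serum were exposed to chemicals for 6 hours over an eight-point dilution series. Caspase-3/7 activation was imaged by high content imaging with CellEvent Caspase 3/7 Green; bidirectional fitting used DMSO as baseline.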

Measured: AC50

CC[C@H](C)[C@H](NC(=O)[C@H](Cc1ccccc1)NC(=O)[C@H](C)NC(=O)[C@H](CC(=O)O)NC(=O)[C@H](CCCCN)NC(=O)[C@H](CO)NC(=O)[C@@H]1CCCN1C(=O)[C@@H]1CCC(=O)N1)C(=O)NCC(=O)N[C@@H](CC(C)C)C(=O)N[C@@H](CCSC)C(N)=O ([pGlu]PSKDAFIGLM-NH2)
inactive: [1] | [2] | [3]

O=C1CC2(CCCC2)CC(=O)N1CCNCC1COc2ccccc2O1 (configuration not stated)
inactive: [4] | [5] | [1] | [2] | [3]

CC(C)(C(=O)c1cccnc1)c1cccnc1
active: [9] 35.3 µM | [10] 36.9 µM | [11] 29.1 µM | [12] 1.56 µM | [13] 0.13 µM
not listed: [2] | [4]
inactive: all other assays above

CCCCOC(=O)c1ccccc1C(=O)OCC(CC)CCCC (configuration not stated)
inactive: [4] | [7]

Brc1c(NC2=NCCN2)ccc2nccnc12
inactive: [6] | [5] | [1] | [2] | [3]

O=C(O)c1ccc(Cl)cc1Cl
inactive: [1] | [3]

N#Cc1c(F)cccc1F
inactive: [6] | [5] | [1] | [2] | [3]
